Pf growth 96h: P. falciparum growth inhibition at 96 hours; Potency, µM (top dose mostly 28.7 µM), inactives show top-dose activity change, negative = inhibition, most hits filed as inhibitors; P. falciparum luciferase reporter growth, 96 h; actives 6.9% (n = 320,000); note: potency is the fitted concentration of half-maximal effect
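96 h incubation, 37 C, 5% CO2, of luciferase-reporter P. falciparum-infected RBCs (2% hematocrit, 0.05% parasitemia final) with test compounds; endpoint luminescence.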
Pf growth 48h: inhibits P. falciparum growth in the first generation, 48 h; Potency, µM (titrated, usually from 28.7 µM), inactives show at the top dose activity change, negative = inhibition, usual class: inhibitors; AID 504832; P. falciparum luciferase growth in erythrocytes, 48 h; actives 5.9% (n = 310,000); note: potency is the fitted concentration of half-maximal effect
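Here the parasites carry a stable luciferase gene and grow inside erythrocytes in Albumax-based RPMI medium with compound for one erythrocytic cycle. Activity is scored as loss of luminescent signal.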
HCV inh: inhibitors of hepatitis C virus infection. Potency, µM (doses to about 41.8 µM), inactives show top-dose activity change, negative = inhibition, most hits filed as inhibitors. Huh7.5.1 HCVcc-Cre infection, luciferase reporter, 44 h. AID 651820. actives 3.4% (n = 340,000); note: potency is the fitted concentration of half-maximal effect
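Reporter virus HCVcc-Cre (~0.5 moi) infects cells exposed to compound; seeding density 1,000 cells/well with 4 h settling beforehand. Luminescence, 15 sec read, taken 44 h post-infection following a 15 min RT substrate incubation.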
HCMV antiviral: inhibitors of human cytomegalovirus | HFF cells, HCMV-luciferase reporter, 72 h; hits give low values | AID 1259415 | activity change, negative = inhibition, % at 57.5 µM | actives 4.5% (n = 410,000); in the data active = activity change below about -60%; inconclusive = no clear call, values can overlap the other calls; inactive = above about -39%
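Cell-based, HFFs, 1000 cells/well, 16 h 37C; cpds in DMSO + HCMV-luc, MOI 1 PFU/cell; 72 h 37C; OneGlo luminescence after 5 min RT; norm. to buffer vs Salinomycin 10uM.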
* marks the source's active call; other numbers are inactive results; ? = inconclusive; / = no result shown; + = active, no number. A selection: hits, their analogues and other compounds. The true share with any hit is near 13%. Unless noted, calls come from the whole dose curve; as a rule, active = well fitted inhibition curve with a large enough effect; inconclusive = small, poorly fitted or top-dose-only effect, or another doubt; inactive = no such curve, though single readings can be large or run the other way. % is set by controls: 0 for no effect and ±100 for the full control effect.

SMILES	Pf growth 96h	Pf growth 48h	HCV inh	HCMV antiviral
CCn1cc(CN2CCc3c([nH]c4ccccc34)C2c2cccc(OC)c2)c(C)n1 (configuration not stated)	?	11.7µM*	-8.5%	23.1
CCCN1C(=O)COc2ccc(C(=O)c3ccccc3C(=O)O)cc21	?	?	9.7%	-13.8
Cn1cnc(S(=O)(=O)N2CCC(C(=O)NCc3ccc(Cl)cc3)CC2)c1	/	/	/	3.1
CC[N+](CC)(CCCCS(=O)(=O)[O-])CCNP1(=O)C=C(c2ccccc2)OC(c2ccccc2)=C1	2.7%	-1.9%	6.5%	-70.4*
O=C(NCCCN1CCOCC1)c1onc(CSc2ccncc2)c1C(=O)NCCCN1CCOCC1	/	/	9.2%	11.7
CCOc1cc2c(cc1OCC)C(c1ccc(O)c(OC)c1)NCC2 (configuration not stated)	/	/	-9.0%	25.8
Cc1nn2c(=O)cc(COC(=O)c3ccccc3NC(=O)C(C)C)nc2s1	/	/	/	100.5
O=C(NCc1ccc2c(c1)CCN2C(=O)c1ccccc1)Nc1cccc(C(F)(F)F)c1	/	/	/	-97.4*
Cc1ccc(C)c(S(=O)(=O)NCCC(=O)N2CCCC(C(N)=O)C2)c1 (configuration not stated)	12.6%	-5.6%	5.5%	-82.7*
Cc1cc(C)n(-c2ccc(C(=O)NCC(=O)Nc3cc(Cl)ccc3Cl)cc2)n1	/	/	-6.1%	+
O=C(NCc1nc2ccccc2[nH]1)C1=C[C@@H](c2csc3ccccc23)C[C@@H](OCCCCO)O1	2.08µM*	2.62µM*	-20.3%	-18.8
COC(=O)c1cc2oc(C)cc2n1CC(=O)N1CCCc2ccccc21	6.57µM*	?	?	5.9
COc1ccc(Cl)cc1C1CC(=O)Nc2cc3c(cc21)OCCO3 (configuration not stated)	/	/	/	-92.1*
COc1ccc(-c2nn(-c3ccccc3)cc2/C=N/NC(=O)c2cccc(S(=O)(=O)Nc3ccccc3OC)c2)cc1	2.33µM*	3.29µM*	4.5%	12.7
COC(=O)c1c[nH]c(=O)c2ccccc12	?	35.0%	6.4%	2.0
COc1ccc(CCNC(=O)C(=O)NCC2OCCN2S(=O)(=O)c2ccc(OC)c(OC)c2)cc1 (configuration not stated)	?	?	-25.6%	11.2
CCOC(=O)c1c(C)[nH]c(C(=O)OCC(=O)Nc2ccc(OCC)cc2)c1C	/	37.0%	?	1.1
COCCCNC(=O)c1cc(Sc2ccc(F)cc2)nc2ccccc12	?	10.7%	?	-60.9*
c1ccc2c(CN3CCCCCCC3)c[nH]c2c1	/	?	-6.6%	-35.9
COc1ccccc1CNC(=O)C(C)n1nc(C)c2c(C)n(-c3ccccc3)nc2c1=O (configuration not stated)	?	?	-27.3%	-18.0
COc1cccc(CNC(=O)C2CCC(CNc3nc(=S)[nH]c4ccccc34)CC2)c1 (configuration not stated)	25.3%	?	2µM*	14.4
Cc1ccc2scc(N3CCN(c4ccccc4)CC3)c(=O)c2c1	/	/	/	14.1
C=CCNC(=S)N1CCN(c2ncc3c(=O)c(C(=O)O)cn(CC)c3n2)CC1	?	-5.6%	2.8%	-24.7
CC(C)c1ccc(NC(=O)CCNS(=O)(=O)c2ccc3c(c2)CCCC(=O)N3)cc1	/	/	/	-11.8
COCCNc1oc(/C=C/c2ccccc2OC)nc1S(=O)(=O)c1ccccc1	7.38µM*	9.28µM*	?	-33.4

Screening data from PubChem BioAssay.
